This is one part of a sample in which hits are shown more often than they occur.
12-LOX inh = blocks human arachidonate 12S-lipoxygenase | 580,000 compounds, 1.1% hits | Potency, µM (series often up to 108 µM), hits mostly inhibitors | P18054 | purified 12hLO, xylenol orange hydroperoxide absorbance
Target sequence (P18054 whole entry, looked up): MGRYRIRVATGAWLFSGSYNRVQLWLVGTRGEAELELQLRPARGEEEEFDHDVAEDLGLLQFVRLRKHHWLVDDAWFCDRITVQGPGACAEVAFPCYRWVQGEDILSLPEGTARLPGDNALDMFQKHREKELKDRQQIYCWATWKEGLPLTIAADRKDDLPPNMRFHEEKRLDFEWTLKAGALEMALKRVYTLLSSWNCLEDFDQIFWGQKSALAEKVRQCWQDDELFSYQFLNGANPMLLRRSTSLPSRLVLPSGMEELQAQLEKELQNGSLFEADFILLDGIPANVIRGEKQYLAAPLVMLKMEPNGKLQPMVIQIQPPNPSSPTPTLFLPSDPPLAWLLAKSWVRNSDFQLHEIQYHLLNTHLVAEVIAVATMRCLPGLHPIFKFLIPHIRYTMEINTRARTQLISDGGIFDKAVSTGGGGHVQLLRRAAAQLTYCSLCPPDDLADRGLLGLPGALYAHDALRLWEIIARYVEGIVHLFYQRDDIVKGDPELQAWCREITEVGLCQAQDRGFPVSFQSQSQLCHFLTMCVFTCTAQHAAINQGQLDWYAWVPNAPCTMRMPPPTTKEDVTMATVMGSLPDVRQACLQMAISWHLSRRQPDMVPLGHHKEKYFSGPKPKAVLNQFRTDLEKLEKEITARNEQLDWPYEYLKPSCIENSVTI
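Purified human 12hLO at 150 nM in 25 mM Hepes, 0.01% Triton X-100, pH 7.0, preincubated 15 min at room temperature with compound. Reaction started with 40 uM arachidonic acid, 30 min at room temperature. Hydroperoxide measured by Fe-xylenol orange, 573/405 nm absorbance ratio.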
IL-1B inflam inh = inhibitors of inflammasome signaling (IL-1 beta secretion) | THP-1 LPS/ATP IL-1B secretion, AlphaLISA, 16 h; stronger effect = lower value | activity change, % at 57.5 µM | 360,000 compounds, 4.7% hits; in the data active means activity change below about -50%; inconclusive means mostly about -30% to -49%
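Secreted IL-1B measured by AlphaLISA bead assay after 16 h compound exposure of THP-1 cells; compounds (final up to 57.5 uM) added 1 h before LPS (250 ng/mL) and ATP (1.25 mM) stimulation; lower signal means less secretion.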
HT1080 IDH1KD tx = toxicity to HT-1080 IDH1 knockdown cells (counter line). HT-1080 IDH1 knockdown viability, ATP luminescence, 48 h. AID 686971. Potency, µM (series often up to 46.1 µM), most hits filed as cytotoxic. 360,000 compounds, 2% hits
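IDH1KD HT-1080 cells, 750/well, RPMI + 5% FBS; compound pinned after 2 h settling; 48 h, 37 °C; CellTiter-Glo luminescence; % activity normalised to DMSO and no-cell wells; curves fitted, classed by r2 and efficacy.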
HT1080NT lethal = kills 2HG-producing HT-1080-NT fibrosarcoma cells. HT-1080-NT fibrosarcoma viability, CellTiter-Glo ATP luminescence, 48 h. Potency, µM (highest dose often 46.1 µM), hits mostly cytotoxic. 360,000 compounds, 1.6% hits;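 further: NT is the 2HG producing partner of a matched IDH1 knockdown line; nearly all actives have a fitted effect of over 55% in size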
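Viability of the 2HG-overproducing fibrosarcoma line after 48 hours of compound exposure at 37 degrees C was determined by luminescence with CellTiter-Glo, and concentration-effect curves were then fitted and categorized.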
TDP1 cell CPT = growth inhibition of DT40 Tdp1-/-;hTDP1 cells with camptothecin (screen for TDP1 inhibitors); 420,000 compounds, 12% hits; Potency, µM (top dose mostly 46.2 µM), actives largely listed as inhibitors; chicken DT40 Tdp1-/-;hTDP1 cells + 20 nM CPT, ATP luminescence, 48 h; further: nearly all actives have a fitted effect of over 55% in size
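Chicken DT40 Tdp1-/- cells stably complemented with human TDP1 were seeded at 400 cells/well in medium containing 20 nM camptothecin, exposed to pin-transferred compounds, and grown at 37 °C for at least 48 hr. Viability was read as ATP luminescence.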
DT40 TDP1 no CPT = qHTS for Inhibitors of human tyrosyl-DNA phosphodiesterase 1 (TDP1): qHTS in cells in absence of CPT; 420,000 compounds, 15% hits; Potency, µM (doses to about 46.2 µM), usual class: inhibitors; DT40 Tdp1-/- hTDP1 cells, no CPT, ATP luminescence, 48 h; further: nearly all actives have a fitted effect of over 55% in size
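Cells were dispensed at 400 per well, compounds added by pin tool, plates incubated ≥48 hr at 37 °C, then CellTiter-Glo added for 30 min at room temperature before luminescence reading. Line: DT40 Tdp1-/- complemented with hTDP1; camptothecin omitted.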
A number is an active result. Unless noted, the call rests on the fitted dose curve; in most records, active means well fitted curve in the direction sought with a large enough effect; inconclusive means small, poorly fitted or top-dose-only effect, or another doubt; inactive means no such curve, though single readings can be large; an effect the other way counts as inactive or inconclusive.

For O=C(COc1ccccc1)N1CCN(C(=O)c2cccc(F)c2)CC1 the results were 12-LOX inh inactive, IL-1B inflam inh inactive, HT1080 IDH1KD tx inactive, HT1080NT lethal inactive, TDP1 cell CPT inactive and DT40 TDP1 no CPT inactive.
Screening Cn1nc(C(=O)N2CCCN(S(=O)(=O)c3ccccc3)CCC(=O)NCC2)c2ccccc21 returned 12-LOX inh inactive.
Nc1ccc(-c2n[nH]c(=O)c3ccccc23)cc1N was read as 12-LOX inh inactive, IL-1B inflam inh inactive, HT1080 IDH1KD tx inactive, HT1080NT lethal inactive, TDP1 cell CPT 0.461µM and DT40 TDP1 no CPT inconclusive.
Oc1ccc(-c2cn3ccccc3n2)cc1 was read as 12-LOX inh inactive, IL-1B inflam inh inactive, HT1080 IDH1KD tx inactive, HT1080NT lethal inactive, TDP1 cell CPT inactive and DT40 TDP1 no CPT inconclusive.
`Cc1ccccc1Cn1c2ccccc2c2cnn(CC(=O)NC(C)CCc3ccccc3)c(=O)c21` (configuration not stated) gave 12-LOX inh inactive, TDP1 cell CPT 9.2µM and DT40 TDP1 no CPT 9.2µM.
`O=C(Cn1cccc1-c1nc(-c2ccc3c(c2)OCO3)no1)Nc1cc(F)cc(F)c1` gave 12-LOX inh inactive.
COc1ccc(C(OCC(O)CN(C)C2CCCCC2)c2ccc(OC)cc2)cc1 (configuration not stated) was read as 12-LOX inh inactive, IL-1B inflam inh -71, HT1080 IDH1KD tx inconclusive, HT1080NT lethal inconclusive, TDP1 cell CPT 16µM and DT40 TDP1 no CPT inconclusive.
Screening COC(=O)[C@@]12CCCCN1[C@H](c1ccc(-c3ccc(F)cc3)cc1)[C@@H]1C(=O)N(C)C(=O)[C@@H]12 returned 12-LOX inh inactive, IL-1B inflam inh inactive, HT1080 IDH1KD tx inactive, HT1080NT lethal inactive, TDP1 cell CPT 21µM and DT40 TDP1 no CPT 13µM.
Screening COc1ccc2cc(CN(C(=O)c3cc(C)nn3C)C3CC3)c(-c3ccc(Cl)cc3)nc2c1 returned 12-LOX inh inactive, TDP1 cell CPT inactive and DT40 TDP1 no CPT inconclusive.
COc1ccc(C2=NCCn3nc4ccccc4c32)cc1 was read as 12-LOX inh inactive, IL-1B inflam inh inactive, HT1080 IDH1KD tx inconclusive, HT1080NT lethal inactive, TDP1 cell CPT inactive and DT40 TDP1 no CPT inactive.
Screening O=C(O)c1cc(-c2ccc(/C=C3\NC(=O)N(c4ccc(Cl)cc4)C3=O)o2)ccc1Cl returned 12-LOX inh inconclusive, IL-1B inflam inh inactive, HT1080 IDH1KD tx inactive, HT1080NT lethal inactive, TDP1 cell CPT inactive and DT40 TDP1 no CPT inactive.
`Cc1cccc(N2CCN(C(=O)CN3CC4(CCCCC4)CC3=O)CC2)n1` gave 12-LOX inh inactive.
Screening CNC(=S)N(CCc1c(C)[nH]c2ccc(C)cc12)Cc1cc(OC)c(OC)c(OC)c1 returned 12-LOX inh inactive, IL-1B inflam inh inactive, HT1080 IDH1KD tx inactive, HT1080NT lethal inactive, TDP1 cell CPT inconclusive and DT40 TDP1 no CPT 15µM.
`COC(=O)CSc1nnc(CNC(=O)c2ccccc2F)n1-c1ccc(F)cc1` gave 12-LOX inh inactive, IL-1B inflam inh -56, HT1080 IDH1KD tx inactive, HT1080NT lethal inactive, TDP1 cell CPT inactive and DT40 TDP1 no CPT inconclusive.
`O=C(NCC1CCCO1)/C(=C\c1ccco1)NC(=O)c1ccc(Cl)cc1` (configuration not stated) gave 12-LOX inh inactive, IL-1B inflam inh inactive, HT1080 IDH1KD tx inactive, HT1080NT lethal inactive, TDP1 cell CPT inactive and DT40 TDP1 no CPT inactive.
Screening NCc1cc(NC(=O)c2ccccn2)cc(C(=O)N2CC[C@H]3CNC[C@H]32)c1 returned 12-LOX inh inactive.
For CC(C)SC1=NC(C)(C)C=C(/C=C/c2ccc(Cl)cc2Cl)N1 the results were 12-LOX inh inconclusive, IL-1B inflam inh -113, HT1080 IDH1KD tx inconclusive, HT1080NT lethal inconclusive, TDP1 cell CPT inconclusive and DT40 TDP1 no CPT inconclusive.
Screening CC(NC(=O)OCc1ccccc1)c1nc2cccnc2n1C1CCCC1 (configuration not stated) returned 12-LOX inh inactive.
`CCCC#Cc1ccc2c(c1)O[C@H](CN(C)C(=O)CC1CC1)[C@H](C)CN([C@@H](C)CO)S2(=O)=O` gave 12-LOX inh inconclusive, IL-1B inflam inh inactive, HT1080 IDH1KD tx inactive, HT1080NT lethal inactive, TDP1 cell CPT inconclusive and DT40 TDP1 no CPT 18µM.
Screening CC(C)c1noc(CCCC(=O)Nc2ccccc2OC2CCCC2)n1 returned 12-LOX inh inactive.
COC(=O)Cc1[nH]n(-c2nc3ccccc3s2)c(=O)c1C(C)=O was read as 12-LOX inh inconclusive, IL-1B inflam inh inactive, HT1080 IDH1KD tx inactive, HT1080NT lethal inactive, TDP1 cell CPT inactive and DT40 TDP1 no CPT 10µM.
`COc1ccc(CNC(=O)c2ccc3c(c2)N(Cc2ccccc2F)C(=O)c2ccccc2S3(=O)=O)cc1` gave 12-LOX inh inactive, TDP1 cell CPT inactive and DT40 TDP1 no CPT inactive.
CN(C)S(=O)(=O)c1ccc(C(=O)Nc2ccnn2C2CCCCC2)cc1 was read as 12-LOX inh inactive, IL-1B inflam inh inactive, HT1080 IDH1KD tx inactive, HT1080NT lethal inactive, TDP1 cell CPT inconclusive and DT40 TDP1 no CPT 16µM.
CCCCOc1ccc(OC(=O)c2cccnc2)cc1 was read as 12-LOX inh inactive, IL-1B inflam inh inactive, HT1080 IDH1KD tx inconclusive, HT1080NT lethal inactive, TDP1 cell CPT 20.6µM and DT40 TDP1 no CPT 16.4µM.
For CCCCNC(=O)C(CC)Sc1nc2ccccc2c(=O)n1CCc1ccc(OC)c(OC)c1 (configuration not stated) the results were 12-LOX inh inconclusive, TDP1 cell CPT 8.2µM and DT40 TDP1 no CPT 8.2µM.
Screening CCOc1cc(N2CCOCC2)c(OCC)cc1NC(=O)c1ccc(-n2ccnc2)c([N+](=O)[O-])c1 returned 12-LOX inh inactive, IL-1B inflam inh inactive, HT1080 IDH1KD tx inactive, HT1080NT lethal inactive, TDP1 cell CPT inactive and DT40 TDP1 no CPT 15µM.
`Cc1ccc(C(=O)NC(=S)Nc2ccc(N3CCOCC3)cc2)cc1C` gave 12-LOX inh 18µM, IL-1B inflam inh inactive, HT1080 IDH1KD tx inactive, HT1080NT lethal inactive, TDP1 cell CPT inconclusive and DT40 TDP1 no CPT 15µM.
CCc1cc(/C(Cc2cscn2)=N\O)c(O)cc1O was read as 12-LOX inh inactive, IL-1B inflam inh inactive, HT1080 IDH1KD tx inactive, HT1080NT lethal inactive, TDP1 cell CPT inactive and DT40 TDP1 no CPT inconclusive.
CCC(C(=O)Nc1ccccc1Cl)n1nc(C)c2c(C)n(-c3ccccc3)nc2c1=O (configuration not stated) was read as 12-LOX inh inactive, IL-1B inflam inh inactive, HT1080 IDH1KD tx inconclusive, HT1080NT lethal inactive, TDP1 cell CPT inconclusive and DT40 TDP1 no CPT inconclusive.
COc1ccccc1N1CCN(C(=O)c2cc(-c3ccc(C)cc3)on2)CC1 was read as 12-LOX inh inactive, IL-1B inflam inh inactive, HT1080 IDH1KD tx inactive, HT1080NT lethal inactive, TDP1 cell CPT inconclusive and DT40 TDP1 no CPT inconclusive.
`COc1ccccc1/C=C/C(=O)Nc1nc2n(n1)C(c1ccc(F)cc1)C=C(c1ccccc1)N2` (configuration not stated) gave 12-LOX inh inactive, TDP1 cell CPT 10µM and DT40 TDP1 no CPT 4.6µM.
